In PubChem BioAssay (NCATS):
Records with an inconclusive call do not appear. Calls of active or inactive are those of the source. Unless noted, calls follow the shape of the dose curve; as a rule, active = well fitted curve in the direction sought with a large enough effect; inconclusive = small, poorly fitted or top-dose-only effect, or another doubt; inactive = no such curve, though single readings can be large; an effect the other way counts as inactive or inconclusive.

Assays:
[1] = biological target: Beta-2 adrenergic receptor (Homo sapiens) (UniProt P07550); test: qHTS validation assay of beta-arrestin-biased ligands of beta2-adrenergic receptor (AID 485366); also: 0% is about no effect
Beta-2 adrenergic receptor (Homo sapiens), sequence (P07550 whole entry, looked up): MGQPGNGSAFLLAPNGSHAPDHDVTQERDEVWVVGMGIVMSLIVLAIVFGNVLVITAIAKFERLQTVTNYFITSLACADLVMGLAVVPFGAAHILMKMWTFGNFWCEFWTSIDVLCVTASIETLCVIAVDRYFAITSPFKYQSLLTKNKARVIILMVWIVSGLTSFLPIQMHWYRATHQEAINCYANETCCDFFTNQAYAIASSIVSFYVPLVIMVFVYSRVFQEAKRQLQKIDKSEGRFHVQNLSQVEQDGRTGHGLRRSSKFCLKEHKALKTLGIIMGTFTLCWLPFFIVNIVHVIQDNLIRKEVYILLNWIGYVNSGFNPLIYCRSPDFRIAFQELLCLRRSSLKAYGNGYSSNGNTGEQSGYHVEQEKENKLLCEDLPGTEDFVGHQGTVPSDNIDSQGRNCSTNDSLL
Procedure, shortened: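 Agonism was measured as beta-arrestin recruitment to recombinant beta2-AR, releasing tTA to drive luciferase. Cells were exposed for 18 hr at 37 degrees C to a series up to 46 microM. %Activity from corrected luminescence gave concentration-response curves.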

[2] = biological target: ATP-dependent 6-phosphofructokinase (Trypanosoma brucei brucei) (UniProt O15648); test: qHTS Validation Assay to Find Inhibitors of T. brucei phosphofructokinase (AID 485368)
Procedure, shortened: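 ADP-Glo luminescence, two-step: residual ATP depleted, then ADP converted to ATP for luciferase. Enzyme 1.25 nM, F6P 0.5 mM, ATP 0.1 mM, pH 8.0 TEA buffer, 45 min RT. Curves fitted and classed by quality and efficacy.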

[3] = biological target: Thioredoxin reductase 1, cytoplasmic (Rattus norvegicus) (UniProt O89049); test: qHTS Assay for Substrates of Mammalian Selenoprotein Thioredoxin Reductase 1 (TrxR1) (AID 488772);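 also: series mostly up to about 57 µM; 0% is about no effect; a drop in NADPH fluorescence below the no-compound background marks a TrxR1 substrate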
Thioredoxin reductase 1, cytoplasmic (Rattus norvegicus), sequence (O89049 whole entry, looked up): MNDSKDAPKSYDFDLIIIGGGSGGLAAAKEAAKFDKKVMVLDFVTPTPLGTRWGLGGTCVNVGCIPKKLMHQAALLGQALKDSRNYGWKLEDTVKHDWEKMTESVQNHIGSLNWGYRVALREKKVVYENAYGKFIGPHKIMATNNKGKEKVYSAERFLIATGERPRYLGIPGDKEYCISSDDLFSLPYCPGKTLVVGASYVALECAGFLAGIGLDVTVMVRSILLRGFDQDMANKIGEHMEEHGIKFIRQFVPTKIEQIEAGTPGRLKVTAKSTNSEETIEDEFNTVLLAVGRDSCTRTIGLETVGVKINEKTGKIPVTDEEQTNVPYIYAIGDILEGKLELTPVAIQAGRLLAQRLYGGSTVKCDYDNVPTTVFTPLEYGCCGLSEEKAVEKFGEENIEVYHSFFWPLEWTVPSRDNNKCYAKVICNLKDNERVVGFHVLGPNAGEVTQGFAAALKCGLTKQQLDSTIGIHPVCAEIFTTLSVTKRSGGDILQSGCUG
Procedure, shortened: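 In this dual-purpose format, potential substrates are identified from the first fluorescence read after selenite addition, not from the 8-minute delta. Rat enzyme is preincubated with NADPH and then with compound at ~22 deg C.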

[4] = biological target: Thioredoxin reductase 1, cytoplasmic (Rattus norvegicus) (UniProt O89049); test: qHTS Assay for Inhibitors of Mammalian Selenoprotein Thioredoxin Reductase 1 (TrxR1) (AID 488773); conditions: Potency: inhibition;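 also: drop in NADPH fluorescence over an 8 min run after selenite addition; series mostly up to about 57 µM; % is scaled to controls: 0 for no effect and ±100 for the full control effect; nearly all actives have a fitted effect of over 40% in size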
Procedure, shortened: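 Inhibition is scored from the loss of NADPH fluorescence between first and last reads of an 8-min kinetic run. Selenite (400 uM) was the substrate, added after 15 min compound preincubation at room temperature.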

[5] = biological target: Flap endonuclease 1 (Homo sapiens) (UniProt P39748); test: qHTS Validation Assay for the Inhibitors of Human Flap endonuclease 1 (FEN1) (AID 488816); also: % is scaled to controls: 0 for no effect and ±100 for the full control effect
Procedure, shortened: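 Steps: add FEN1 (10 nM reagent) or buffer only; pin compounds; hold 15 min at room temperature; start with substrate, 50 nM final; read at 0 and 15 min; correct, normalize and fit a four-parameter Hill curve.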

[6] = biological target: M-phase phosphoprotein 8 (Homo sapiens) (UniProt Q99549); test: qHTS Validation Assay for Inhibitors for MPP8 Chromodomain Interactions with Methylated Histone Tails (AID 488949);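 also: AlphaScreen signal from MPP8 chromodomain bound to biotinylated H3K9me3 peptide; top concentration of the series differs between compounds; % is scaled to controls: 0 for no effect and ±100 for the full control effect; nearly all actives have a fitted effect of over 55% in size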
M-phase phosphoprotein 8 (Homo sapiens), sequence (Q99549 whole entry, looked up): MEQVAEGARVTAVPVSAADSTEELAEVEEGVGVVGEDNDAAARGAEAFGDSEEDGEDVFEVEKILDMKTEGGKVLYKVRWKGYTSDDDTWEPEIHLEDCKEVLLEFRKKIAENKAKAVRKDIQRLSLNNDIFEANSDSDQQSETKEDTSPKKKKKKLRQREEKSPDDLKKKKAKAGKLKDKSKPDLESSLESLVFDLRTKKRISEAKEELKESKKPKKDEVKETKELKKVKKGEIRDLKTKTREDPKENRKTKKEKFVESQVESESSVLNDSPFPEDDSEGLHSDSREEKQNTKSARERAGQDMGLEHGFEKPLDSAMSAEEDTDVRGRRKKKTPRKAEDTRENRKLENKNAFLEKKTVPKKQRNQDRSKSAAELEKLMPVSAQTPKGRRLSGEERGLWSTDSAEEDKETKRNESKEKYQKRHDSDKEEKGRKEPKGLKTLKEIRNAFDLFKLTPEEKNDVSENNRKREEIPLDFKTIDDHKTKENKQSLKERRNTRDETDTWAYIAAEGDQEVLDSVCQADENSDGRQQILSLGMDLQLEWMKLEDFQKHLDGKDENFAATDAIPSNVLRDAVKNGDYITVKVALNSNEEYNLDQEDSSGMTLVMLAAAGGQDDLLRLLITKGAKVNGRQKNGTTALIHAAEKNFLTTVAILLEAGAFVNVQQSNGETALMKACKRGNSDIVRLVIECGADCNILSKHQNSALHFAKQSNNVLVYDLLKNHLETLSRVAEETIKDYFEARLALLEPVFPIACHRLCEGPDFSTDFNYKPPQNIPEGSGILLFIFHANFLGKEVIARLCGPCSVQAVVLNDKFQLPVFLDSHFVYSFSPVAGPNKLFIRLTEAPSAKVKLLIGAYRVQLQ
Procedure, shortened: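 MPP8 (50 nM) was preincubated with biotinylated H3(1-18)K9me3 peptide (50 nM) in PBS pH 7.4, 0.01% Tween-20 for 30 min at room temperature, then with compounds for 30 min; binding was detected by AlphaScreen.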

[7] = biological target: Chromobox protein homolog 1 (Homo sapiens) (UniProt P83916); test: qHTS Validation Assay for Inhibitors of HP1-beta Chromodomain Interactions with Methylated Histone Tails (AID 488953); also: nearly all actives have a fitted effect of over 50% in size; also: potency is read from the fitted curve at half-maximal effect
Chromobox protein homolog 1 (Homo sapiens), sequence (P83916 whole entry, looked up): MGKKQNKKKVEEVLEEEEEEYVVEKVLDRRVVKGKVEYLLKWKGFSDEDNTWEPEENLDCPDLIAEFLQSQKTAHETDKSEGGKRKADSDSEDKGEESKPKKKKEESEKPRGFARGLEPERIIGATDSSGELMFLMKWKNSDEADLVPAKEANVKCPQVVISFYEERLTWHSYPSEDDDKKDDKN
Procedure, shortened: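 Disruption of preformed HP1-beta:H3K9me3 peptide complexes (both 50 nM, PBS pH 7.4 with 0.01% Tween-20) is measured by AlphaScreen after 30 min compound exposure at room temperature, using streptavidin donor and nickel chelate acceptor beads at 10 ug/mL final.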

[8] = biological target: Methanococcus maripaludis chaperonin (MmCpn) (UniProt Q6LX38); test: High-Throughput Screening for Modulators of Cytosolic Chaperonin Activity: MmCpn Primary Screen (AID 488978);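 also: 50 nM MmCpn enzyme hydrolysing 30 µM ATP at 37 °C; 0% is about no effect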
Methanococcus maripaludis chaperonin (MmCpn), sequence (Q6LX38 1-543): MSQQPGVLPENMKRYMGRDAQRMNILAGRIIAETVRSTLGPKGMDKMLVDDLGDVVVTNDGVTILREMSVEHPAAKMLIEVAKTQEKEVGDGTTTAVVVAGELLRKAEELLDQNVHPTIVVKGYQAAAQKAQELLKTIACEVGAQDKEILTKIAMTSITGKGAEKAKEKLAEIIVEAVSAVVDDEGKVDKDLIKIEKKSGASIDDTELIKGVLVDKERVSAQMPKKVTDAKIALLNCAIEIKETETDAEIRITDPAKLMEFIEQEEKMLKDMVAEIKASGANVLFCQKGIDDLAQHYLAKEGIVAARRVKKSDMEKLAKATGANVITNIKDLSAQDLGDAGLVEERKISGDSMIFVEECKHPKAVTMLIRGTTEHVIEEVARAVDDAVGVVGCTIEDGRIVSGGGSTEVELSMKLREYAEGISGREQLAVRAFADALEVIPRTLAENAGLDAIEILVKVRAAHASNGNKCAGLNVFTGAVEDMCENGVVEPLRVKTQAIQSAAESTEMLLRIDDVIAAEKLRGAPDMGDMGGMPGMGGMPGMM
Procedure, shortened: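 MmCpn (50 nM final) was preincubated with compound 5 min at RT, then 30 uM ATP (final) was added and the reaction ran 10 min at 37C. ADP produced was detected by Transcreener HTRF (ex 320 nm; em 590/665 nm).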

[9] = biological target: Transient receptor potential cation channel subfamily V member 1 (Homo sapiens) (UniProt Q8NER1); test: HTS Assay for Compounds that Act as Enhancers of the Vanilloid Receptor 1 (AID 488979); also: 0% is about no effect
Transient receptor potential cation channel subfamily V member 1 (Homo sapiens), sequence (Q8NER1 whole entry, looked up): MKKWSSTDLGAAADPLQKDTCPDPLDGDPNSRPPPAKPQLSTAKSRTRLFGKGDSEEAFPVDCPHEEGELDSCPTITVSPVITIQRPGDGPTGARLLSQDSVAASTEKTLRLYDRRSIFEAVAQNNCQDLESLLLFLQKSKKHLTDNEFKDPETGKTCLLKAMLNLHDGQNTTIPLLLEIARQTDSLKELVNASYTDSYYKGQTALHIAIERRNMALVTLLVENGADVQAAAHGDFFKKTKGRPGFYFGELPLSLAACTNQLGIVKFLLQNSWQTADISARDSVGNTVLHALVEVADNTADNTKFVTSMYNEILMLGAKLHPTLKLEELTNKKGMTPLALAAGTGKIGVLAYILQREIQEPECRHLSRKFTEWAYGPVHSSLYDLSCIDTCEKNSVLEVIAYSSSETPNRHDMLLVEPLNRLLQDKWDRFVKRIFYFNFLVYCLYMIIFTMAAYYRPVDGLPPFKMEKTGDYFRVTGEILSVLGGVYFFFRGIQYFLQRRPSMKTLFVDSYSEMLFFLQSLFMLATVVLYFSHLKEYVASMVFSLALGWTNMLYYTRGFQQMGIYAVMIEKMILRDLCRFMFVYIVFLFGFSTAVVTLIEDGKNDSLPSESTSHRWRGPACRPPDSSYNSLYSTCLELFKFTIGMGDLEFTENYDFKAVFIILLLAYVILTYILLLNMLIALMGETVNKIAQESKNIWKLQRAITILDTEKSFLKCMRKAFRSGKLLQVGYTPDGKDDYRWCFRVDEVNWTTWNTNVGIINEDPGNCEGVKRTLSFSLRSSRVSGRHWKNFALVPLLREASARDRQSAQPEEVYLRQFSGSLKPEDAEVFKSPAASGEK
Procedure, shortened: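 TRPV1-expressing cells loaded with Fluo-8 calcium dye; compounds added and calcium influx read kinetically for 3 min (agonist phase), then capsaicin at EC20 added and read 2 min more for enhancement. Fluorescence ex 480/em 520 nm.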

[10] = biological target: Thyrotropin receptor (Homo sapiens) (UniProt P16473); test: qHTS Assay for Antagonists of the Thyroid Stimulating Hormone Receptor (AID 488980); also: series mostly up to about 58 µM; 0% is about no effect
Thyrotropin receptor (Homo sapiens), sequence (P16473 whole entry, looked up): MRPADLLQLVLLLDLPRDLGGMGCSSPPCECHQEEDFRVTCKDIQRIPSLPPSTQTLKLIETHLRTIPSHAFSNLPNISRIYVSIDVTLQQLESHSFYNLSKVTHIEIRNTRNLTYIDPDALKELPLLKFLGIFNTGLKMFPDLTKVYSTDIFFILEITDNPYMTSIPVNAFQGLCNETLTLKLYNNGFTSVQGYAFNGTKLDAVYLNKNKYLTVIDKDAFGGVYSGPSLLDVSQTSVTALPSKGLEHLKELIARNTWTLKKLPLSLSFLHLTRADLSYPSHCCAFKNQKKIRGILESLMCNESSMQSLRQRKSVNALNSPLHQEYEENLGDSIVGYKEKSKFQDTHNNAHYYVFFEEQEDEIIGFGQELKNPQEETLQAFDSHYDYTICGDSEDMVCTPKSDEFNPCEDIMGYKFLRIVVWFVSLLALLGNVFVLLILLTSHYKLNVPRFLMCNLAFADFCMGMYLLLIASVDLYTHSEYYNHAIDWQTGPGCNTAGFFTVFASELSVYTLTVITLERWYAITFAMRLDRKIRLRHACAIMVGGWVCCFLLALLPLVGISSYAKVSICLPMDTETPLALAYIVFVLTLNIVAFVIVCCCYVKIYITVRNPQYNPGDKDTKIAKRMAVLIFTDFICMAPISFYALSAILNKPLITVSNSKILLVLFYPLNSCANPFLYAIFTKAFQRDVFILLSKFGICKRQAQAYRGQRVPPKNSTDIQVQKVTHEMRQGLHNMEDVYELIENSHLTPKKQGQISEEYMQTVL
Procedure, shortened: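 HEK293 cells transfected with human TSHR, suspended in HEPES-buffered HBSS with 70 uM RO 20-1724, were treated with compounds plus TSH at EC80 (4 nM final). cAMP was measured by competitive HTRF (cryptate anti-cAMP antibody, cAMP-d2 acceptor).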

[11] = biological target: D(1A) dopamine receptor (Homo sapiens) (UniProt P21728); test: HTS Assay for Allosteric Agonists of the Human D1 Dopamine Receptor: Primary Screen for Agonists (AID 488981); also: 0% is about no effect
D(1A) dopamine receptor (Homo sapiens), sequence (P21728 whole entry, looked up): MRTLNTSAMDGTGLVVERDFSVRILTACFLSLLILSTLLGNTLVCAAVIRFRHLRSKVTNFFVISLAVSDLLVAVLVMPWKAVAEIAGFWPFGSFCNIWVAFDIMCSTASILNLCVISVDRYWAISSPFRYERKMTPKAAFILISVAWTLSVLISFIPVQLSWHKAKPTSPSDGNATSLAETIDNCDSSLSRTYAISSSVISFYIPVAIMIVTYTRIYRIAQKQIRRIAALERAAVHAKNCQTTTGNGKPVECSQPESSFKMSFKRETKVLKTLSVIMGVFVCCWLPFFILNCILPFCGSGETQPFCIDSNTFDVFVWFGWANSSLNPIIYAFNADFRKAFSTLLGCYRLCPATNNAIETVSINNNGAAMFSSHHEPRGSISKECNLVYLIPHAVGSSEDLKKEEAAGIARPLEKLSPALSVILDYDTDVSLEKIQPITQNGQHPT
Procedure, shortened: (§1)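 Tetracycline-induced HEK293 T-REx cells force-coupled to calcium signalling were incubated overnight at 30 C and dye-loaded at room temperature. Calcium flux over 180 s after compound addition flagged agonists; a further 180 s read after EC20 dopamine flagged potentiators.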

[12] = biological target: D(1A) dopamine receptor (Homo sapiens) (UniProt P21728); test: HTS Assay for Allosteric Agonists of the Human D1 Dopamine Receptor: Primary Screen for Antagonists (AID 488983);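 also: calcium flux response to an EC80 dopamine challenge measured with no-wash dye; % is scaled to controls: 0 for no effect and ±100 for the full control effect; nearly all actives have a fitted effect of over 65% in size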
Procedure, shortened: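 Kinetic fluorescence at 1 cycle/sec tracked intracellular calcium in force-coupled, tetracycline-inducible HEK293 T-REx D1 cells. Loss of response to an EC80 dopamine dose, given 180 s after compound, marked antagonists.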

[13] = Validation screen for small molecules that induce genotoxicity in human embryonic kidney (HEK293T) cells expressing luciferase-tagged ELG1 (AID 493106); also: 0% is about no effect
Procedure, shortened: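 Cells were dispensed at 2,000 per well, then 23 nL compound or DMSO was pinned in. After 16 hr at 37 °C and 5% CO2, ONE-Glo reagent was added. Luciferase activity was measured following 30 min at room temperature.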

[14] = biological target: ATPase family AAA domain-containing protein 5 (Homo sapiens) (UniProt Q96QE3); test: Validation screen for small molecules that inhibit ELG1-dependent DNA repair in human embryonic kidney (HEK293T) cells expressing luciferase-tagged ELG1 (AID 493107);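 also: cells co-treated with the DNA-damaging agent 5-fluorouridine alongside compound; series mostly up to about 46 µM; % is scaled to controls: 0 for no effect and ±100 for the full control effect; inhibitors lower the ELG1-luciferase luminescence signal; nearly all actives have a fitted effect of over 70% in size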
Procedure, shortened: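 Cells are dispensed in 1536-well format, then 5-fluorouridine and compound are pinned in. After a 16 hr incubation at 37 °C and 5% CO2, ONE-Glo is added and luciferase measured on a CCD imager.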

[15] = biological target: Thyrotropin-releasing hormone receptor (Homo sapiens) (UniProt P34981); test: qHTS for Small Molecule Agonists and Allosteric Enhancers of Human TRH Receptor: Validation Screen for Agonists (AID 493127;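 active = calcium activation more than 3 SD above the typical response in the agonist read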;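 also: intracellular calcium rise by fluo-8 fluorescence before TRH EC20 addition; 0% is about no effect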); conditions: TRH receptor agonist cell assay; at 2 µM; hits give high values
Thyrotropin-releasing hormone receptor (Homo sapiens), sequence (P34981 whole entry, looked up): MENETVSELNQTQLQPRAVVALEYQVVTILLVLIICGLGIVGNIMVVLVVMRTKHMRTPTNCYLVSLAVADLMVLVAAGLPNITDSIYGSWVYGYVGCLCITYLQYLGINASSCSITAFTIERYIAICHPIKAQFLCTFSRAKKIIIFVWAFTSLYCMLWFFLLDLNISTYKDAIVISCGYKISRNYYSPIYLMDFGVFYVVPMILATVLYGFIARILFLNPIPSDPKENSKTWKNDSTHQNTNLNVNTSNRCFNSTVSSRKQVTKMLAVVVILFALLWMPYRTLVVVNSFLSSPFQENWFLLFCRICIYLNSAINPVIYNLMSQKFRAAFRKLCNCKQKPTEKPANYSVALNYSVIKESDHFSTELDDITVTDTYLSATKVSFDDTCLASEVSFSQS
Procedure, shortened: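 Compounds are added by online pintool to dye-loaded TRHR cells while fluorescence is recorded every second. A rise in calcium signal during the agonist read marks activation; a later 10 nM TRH addition (EC20) serves the separate enhancer mode.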

[16] = Quantitative high throughput screen for delayed death inhibitors of the malarial parasite plastid, 48 hour incubation (AID 488752); also: % is scaled to controls: 0 for no effect and ±100 for the full control effect; nearly all actives have a fitted effect of over 65% in size
Procedure, shortened: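 First, compound was pinned into RPMI 1640 medium containing 0.5% Albumax. Next, reporter-parasite-infected erythrocytes were added to 2% hematocrit and 0.1% parasitemia. After 48 h at 37 C under 5% CO2, luciferase detection reagent was added and luminescence read.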

[17] = biological target: D(1A) dopamine receptor (Homo sapiens) (UniProt P21728); test: HTS Assay for Allosteric Agonists of the Human D1 Dopamine Receptor: Primary Screen for Potentiators (AID 488982); also: 0% is about no effect
Procedure, shortened: as §1

[18] = Quantitative high throughput screen for delayed death inhibitors of the malarial parasite plastid, 96 hour incubation (AID 488745);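 also: luciferase-expressing P. falciparum in erythrocytes at 2% hematocrit and 0.1% parasitemia; series mostly up to about 29 µM; % is scaled to controls: 0 for no effect and ±100 for the full control effect; nearly all actives have a fitted effect of over 70% in size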
Procedure, shortened: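 Readout is firefly luciferase luminescence from an integrated reporter in P. falciparum; lower signal marks inhibited growth. Cultures at 2% hematocrit and 0.1% parasitemia were treated with compound across two generations (96 h, 37 C, 5% CO2).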

NOCC(=O)O
inactive: outcome [1] | Potency [2] | outcome [3] | Potency [4] | Potency [5] | Potency [6] | Potency [7] | outcome [8] | outcome [9] | outcome [10] | Potency [11] | Potency [12] | Potency [13] | Potency [14] | activation [15] 0.25%

C[C@@H](NCCc1ccc(O)cc1)[C@@H](O)c1ccc(O)cc1
inactive: outcome [1] | Potency [2] | Potency [16] | outcome [3] | Potency [5] | Potency [6] | Potency [7] | outcome [8] | outcome [9] | outcome [10] | Potency [17] | Potency [13] | Potency [14] | activation [15] 1.12%

COc1cc2c(CCNC(C)=O)c[nH]c2cc1O
inactive: outcome [1] | Potency [2] | Potency [16] | outcome [3] | Potency [4] | Potency [5] | Potency [6] | Potency [7] | outcome [8] | outcome [9] | outcome [10] | Potency [11] | Potency [17] | Potency [12] | Potency [13] | activation [15] 0.875%

CC(=O)N[C@@H](Cc1c[nH]c2ccccc12)C(=O)OCc1cc(C(F)(F)F)cc(C(F)(F)F)c1
inactive: outcome [1] | Potency [2] | Potency [18] | outcome [3] | Potency [4] | Potency [5] | Potency [6] | outcome [8] | outcome [9] | outcome [10] | Potency [11] | Potency [17] | Potency [12] | Potency [13] | Potency [14] | activation [15] 2.62%

c1ccc2c(c1)CC(N1CCN(c3cccc4c3OCCO4)CC1)C2
active: Potency [7] 6 nM
inactive: outcome [1] | Potency [2] | Potency [16] | outcome [3] | Potency [4] | Potency [5] | Potency [6] | outcome [8] | outcome [9] | outcome [10] | Potency [11] | Potency [17] | Potency [12] | Potency [13] | Potency [14] | activation [15] -3.75%

CC(C)[C@@H]1CC[C@@H](C)C[C@@H]1P(=O)(c1ccccc1)c1ccccc1
inactive: outcome [1] | Potency [2] | outcome [3] | Potency [4] | Potency [5] | Potency [6] | Potency [7] | outcome [8] | Potency [11] | Potency [17] | Potency [12] | Potency [13] | Potency [14]

OC[C@H]1NC[C@@H](O)[C@@H]1O
inactive: outcome [1] | Potency [2] | Potency [16] | outcome [3] | Potency [4] | Potency [5] | Potency [7] | outcome [8] | outcome [9] | Potency [11] | Potency [17] | Potency [12] | Potency [13] | Potency [14] | activation [15] 1.19%

CC(=O)C(C)=O
inactive: outcome [1] | Potency [2] | Potency [18] | outcome [3] | Potency [5] | Potency [6] | outcome [8] | outcome [9] | outcome [10] | Potency [17] | Potency [12] | Potency [13] | Potency [14]

O=C(O)/C=C/c1cnc[nH]1
inactive: outcome [1] | Potency [2] | Potency [18] | outcome [3] | Potency [4] | Potency [5] | Potency [6] | outcome [8] | outcome [9] | outcome [10] | Potency [17] | Potency [12] | Potency [13] | activation [15] -0.125%

CC(N)(Cc1ccc(O)cc1)C(=O)O (centres undefined)
inactive: outcome [1] | Potency [2] | Potency [18] | outcome [3] | Potency [5] | Potency [6] | Potency [7] | outcome [8] | outcome [9] | outcome [10] | Potency [17] | Potency [12] | Potency [13] | Potency [14]

CCN(c1nc(N)c(C(=O)N=C(N)N)nc1Cl)C(C)C
inactive: outcome [1] | Potency [2] | Potency [16] | outcome [3] | Potency [4] | Potency [5] | Potency [6] | outcome [8] | outcome [9] | outcome [10] | Potency [11] | Potency [13] | Potency [14] | activation [15] 2.31%

CSC(=N)N
inactive: outcome [1] | Potency [2] | Potency [18] | outcome [3] | Potency [5] | Potency [7] | outcome [8] | Potency [11] | Potency [12] | Potency [13]

c1ccc(CN2CCC3(CCCc4ccccc43)CC2)cc1
inactive: outcome [1] | Potency [2] | outcome [3] | Potency [4] | Potency [5] | Potency [6] | Potency [7] | outcome [8] | outcome [9] | outcome [10] | Potency [11] | Potency [13] | activation [15] -8.25%
